The full list was thinned out, with hits kept by preference. The true hit rate is not given.
The sequences below were run on T1, Caupolican (Caup) homeodomain DNA-binding domain (assay: PBM E-score (8-mer, recovered from the published 9-mer minima) (E-score (dimensionless, -0.5 to 0.5)); Drosophila protein; higher = stronger relative binding preference, active = 0.31 or more).
T1 sequence: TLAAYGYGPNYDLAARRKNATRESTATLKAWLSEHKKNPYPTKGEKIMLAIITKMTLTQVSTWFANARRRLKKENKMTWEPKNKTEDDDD
Method in brief: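 An enrichment score, with higher meaning stronger, expresses relative binding preference for each short DNA word. The protein used was Caup's homeodomain DNA-binding domain (residues 214-303), produced by in vitro transcription and translation and tested at 100 nM on custom-designed protein binding microarrays. The 8-mer values were recovered from published 9-mer scores, each equal to the lower of its two constituent 8-mer scores.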

Sequence	PBM E-score
AATTGAGT	0.131 (inactive)
AGTCCGGG	-0.154 (inactive)
CCGGGAGC	-0.282 (inactive)
CATACACG	0.325 (active)
CTGTAGTA	0.348 (active)
CCATGATC	0.0355 (inactive)
CAATTACA	0.334 (active)
CATCTAAG	-0.0746 (inactive)
ACAAGTTA	0.325 (active)
AACAAGTC	0.278 (inactive)
ACAGATAT	0.159 (inactive)
CGCTAATC	-0.0282 (inactive)
AATACAAC	0.305 (inactive)
ACCATGAT	0.158 (inactive)
AAACATGC	0.342 (active)
AACATACC	0.303 (inactive)
CTTAACAA	0.228 (inactive)
GGACATAC	0.179 (inactive)
ATGTACAG	0.343 (active)
AAACAACC	0.202 (inactive)
TAATGACA	0.331 (active)
AACATACA	0.361 (active)
CACATAAC	0.223 (inactive)
ATACATCA	0.334 (active)
AATGGATA	0.0292 (inactive)

Sequence	PBM E-score
AGGGCAAC	-0.0847 (inactive)
AACACACG	0.248 (inactive)
AGTTTTGA	0.0657 (inactive)
GATAGATC	0.0307 (inactive)
ACTACACG	≥ 0.357 (active)
GGCCAGTA	-0.128 (inactive)
AAACTTTC	-0.0217 (inactive)
CCATACAC	0.105 (inactive)
ACTGACAG	0.0804 (inactive)
AAGTTGAC	0.0758 (inactive)
TCATCACA	0.14 (inactive)
CAGTGTAC	0.207 (inactive)
ATAACAGA	0.171 (inactive)
AACGAACA	0.305 (inactive)
TTACACAA	0.311 (active)
TCGTATAA	0.121 (inactive)
AAACATTT	0.252 (inactive)
ATACACAT	0.311 (active)
CGATCAAA	-0.00998 (inactive)
ACATGGAG	0.257 (inactive)
GAATCCCC	-0.127 (inactive)
GGGCTGAC	-0.108 (inactive)
GGATTAGA	-0.0283 (inactive)
ATGACATC	0.333 (active)
ACATGTGC	0.351 (active)

Sequence	PBM E-score
GAAGAGGA	-0.161 (inactive)
AACACGGC	0.166 (inactive)
ATAAGGAA	0.0175 (inactive)
CATGTCCG	0.303 (inactive)
ACATGTCC	0.438 (active)
GATAACAA	0.32 (active)
CTTATACA	0.11 (inactive)
CTGACATC	0.28 (inactive)
AATGTTAA	0.291 (inactive)
AGACAACT	0.191 (inactive)
TACAAAGA	0.239 (inactive)
ACAGGCGC	-0.0681 (inactive)
ACGCGACT	0.0019 (inactive)
CTACATAC	0.286 (inactive)
CACACGGA	0.00106 (inactive)
GTTAACAA	0.296 (inactive)
GCCTGTAC	0.164 (inactive)
ACGAACAA	0.298 (inactive)
CCCAAGCA	-0.0938 (inactive)
GTACAAGA	0.418 (active)
ACACATAG	0.174 (inactive)
TGTGTAAA	0.318 (active)
AGCTTCCC	-0.188 (inactive)
ACTGTTAA	0.0659 (inactive)
AGCGACAT	0.325 (active)

Sequence	PBM E-score
ACTGTAAG	0.147 (inactive)
AATACATC	0.294 (inactive)
ATCTTCTG	-0.0212 (inactive)
ATGGCCCC	-0.175 (inactive)
CACCGAAC	0.0165 (inactive)
GCCATAAC	0.0397 (inactive)
GTTGTGCA	0.0605 (inactive)
AGCGACAG	0.105 (inactive)
AATCCCCC	-0.256 (inactive)
CCAAGTAA	0.0669 (inactive)
TGCAAAAA	0.0586 (inactive)
GAGCAACA	0.0811 (inactive)
AGTTGGCC	-0.159 (inactive)
CTGTTGTC	0.256 (inactive)
ATACATCG	0.273 (inactive)
GCTTACAC	0.169 (inactive)
ATACACCG	0.184 (inactive)
CACTCTAC	0.101 (inactive)
GATTTACA	0.246 (inactive)
GCTAGATA	0.0474 (inactive)
CATGTATC	0.408 (active)
AACGATGC	-0.051 (inactive)
TCCATGCA	-0.0253 (inactive)
ATACAACC	0.258 (inactive)
CAAATAGG	-0.00893 (inactive)

Sequence	PBM E-score
CAGGTACG	-0.00719 (inactive)
AAAGAAGT	0.0392 (inactive)
ACGTTACA	0.282 (inactive)
ATCACAAC	0.212 (inactive)
TGATGTAA	0.36 (active)
ACATGCAA	0.323 (active)
CCCCTCGC	-0.261 (inactive)
AAGCCGGG	-0.179 (inactive)
CAACATGC	0.317 (active)
CGCATGGA	-0.0924 (inactive)
AAACTACA	0.331 (active)
GCGTGTAA	0.327 (active)
AAGGTGGA	-0.0864 (inactive)
GATTAACA	0.292 (inactive)
AGATGTTG	0.203 (inactive)
CTGTTCAA	0.0792 (inactive)
AACACGGG	0.32 (active)
TGTGTTAA	0.32 (active)
CCTTGTTC	0.24 (inactive)
ATGCAGCC	0.00431 (inactive)
AATCGTAA	0.173 (inactive)
CCTCTGTC	-0.0145 (inactive)
ACTGCCTG	-0.0684 (inactive)
GTACAACA	0.429 (active)
CGGCTATC	-0.134 (inactive)

Sequence	PBM E-score
GAATTACA	0.29 (inactive)
GTACACAA	0.338 (active)
CTAGTAAA	0.211 (inactive)
GACCGTTA	0.0165 (inactive)
AGATACAG	0.109 (inactive)
CACTTCCG	-0.121 (inactive)
ACTATTTG	0.153 (inactive)
ATGTCACC	0.279 (inactive)
ATGGTATG	0.132 (inactive)
CCCTGTAC	0.158 (inactive)
TGTACCAA	0.312 (active)
AGCACACA	0.0184 (inactive)
CCAATCAA	0.0187 (inactive)
GAAATGTA	0.131 (inactive)
ACATGAAA	0.314 (active)
CTTTACAA	0.137 (inactive)
ATGGTTGG	-0.0636 (inactive)
AGTTGTTC	0.261 (inactive)
CCAGTTCC	-0.2 (inactive)
AAGTCAAA	0.0275 (inactive)
ATGTAGTA	0.372 (active)
GCCCTAAC	-0.104 (inactive)
GAGAACGC	-0.0756 (inactive)
